# Tests used:
# Assay in all cases: DAPPL (digital affinity profiling via proximity ligation, sequencing); 10 mM Tris-HCl pH 7.5, 50 mM NaCl, 1 mM DTT, 4% glycerol, room temperature, 30 min; GST-TFs on glutathione beads, 16-mer random dsDNA library, 0.1% formaldehyde crosslink after washing; high values mean tight binding
# Conditions in all cases: protein: recombinant; tags: N-terminal GST; dsDNA, one strand shown
# ERF = molecular target: T1, ERF (Homo sapiens, UniProt P50548 1-548)
# T1 sequence: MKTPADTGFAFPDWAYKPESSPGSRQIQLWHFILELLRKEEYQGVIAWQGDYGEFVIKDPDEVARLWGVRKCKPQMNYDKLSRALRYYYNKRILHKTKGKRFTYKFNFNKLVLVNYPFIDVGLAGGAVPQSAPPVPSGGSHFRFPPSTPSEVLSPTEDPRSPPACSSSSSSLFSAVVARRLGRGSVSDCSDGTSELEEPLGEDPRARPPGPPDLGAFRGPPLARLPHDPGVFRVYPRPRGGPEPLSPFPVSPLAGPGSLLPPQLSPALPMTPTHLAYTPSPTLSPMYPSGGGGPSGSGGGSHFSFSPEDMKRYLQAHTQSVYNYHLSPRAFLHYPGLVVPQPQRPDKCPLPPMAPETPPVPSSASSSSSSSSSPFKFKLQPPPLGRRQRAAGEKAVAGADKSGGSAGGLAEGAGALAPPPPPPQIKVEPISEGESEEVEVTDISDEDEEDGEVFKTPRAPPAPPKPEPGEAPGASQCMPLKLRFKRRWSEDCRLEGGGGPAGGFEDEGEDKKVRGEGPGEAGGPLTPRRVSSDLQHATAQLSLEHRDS
# How it was run: (§1)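 After expression in yeast as GST fusions, human transcription factors were bound to glutathione beads, DNA-barcoded and mixed with a tag-only sample. The pools were incubated with 200 nmole of a 16-mer random double-stranded DNA library in Tris/NaCl/DTT/glycerol buffer (30 min, room temperature), washed and crosslinked with 0.1% formaldehyde. Proximity ligation with BsaI/T4 ligase ran for 1 h at 37 °C, before PCR amplification and sequencing on an Illumina NextSeq500. Binding signal is a hexamer's read frequency for a factor divided by its frequency for the tag-only sample.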
# ETV3L = molecular target: T2, ETV3L (Homo sapiens, UniProt Q6ZN32 1-361)
# T2 sequence: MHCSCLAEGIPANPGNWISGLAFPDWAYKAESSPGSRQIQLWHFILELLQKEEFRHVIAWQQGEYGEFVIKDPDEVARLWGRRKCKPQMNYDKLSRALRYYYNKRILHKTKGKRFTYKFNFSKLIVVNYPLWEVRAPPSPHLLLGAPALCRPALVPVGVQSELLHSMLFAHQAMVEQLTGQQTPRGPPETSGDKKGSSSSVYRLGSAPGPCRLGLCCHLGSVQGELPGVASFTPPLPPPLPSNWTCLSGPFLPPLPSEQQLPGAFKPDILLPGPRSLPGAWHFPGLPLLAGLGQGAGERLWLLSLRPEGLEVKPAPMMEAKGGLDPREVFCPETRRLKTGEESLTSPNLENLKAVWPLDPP
# How it was run: as §1
# ETS2 = molecular target: T3, ETS2 (Homo sapiens, UniProt P15036 1-469)
# T3 sequence: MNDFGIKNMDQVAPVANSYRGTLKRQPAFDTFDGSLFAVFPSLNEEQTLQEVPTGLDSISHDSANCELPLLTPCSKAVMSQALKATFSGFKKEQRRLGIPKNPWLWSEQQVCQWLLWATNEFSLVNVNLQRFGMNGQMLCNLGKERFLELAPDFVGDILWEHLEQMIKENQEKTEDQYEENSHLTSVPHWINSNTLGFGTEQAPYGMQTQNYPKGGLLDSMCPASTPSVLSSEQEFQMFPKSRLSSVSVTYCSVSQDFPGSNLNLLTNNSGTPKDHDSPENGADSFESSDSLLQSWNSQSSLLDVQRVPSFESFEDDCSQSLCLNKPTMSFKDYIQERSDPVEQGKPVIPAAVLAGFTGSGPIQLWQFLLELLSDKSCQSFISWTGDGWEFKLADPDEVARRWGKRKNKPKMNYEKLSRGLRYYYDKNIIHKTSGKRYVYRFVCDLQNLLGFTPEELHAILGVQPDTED
# How it was run: as §1
# SPDEF = molecular target: T4, SPDEF (Homo sapiens, UniProt O95238 1-335)
# T4 sequence: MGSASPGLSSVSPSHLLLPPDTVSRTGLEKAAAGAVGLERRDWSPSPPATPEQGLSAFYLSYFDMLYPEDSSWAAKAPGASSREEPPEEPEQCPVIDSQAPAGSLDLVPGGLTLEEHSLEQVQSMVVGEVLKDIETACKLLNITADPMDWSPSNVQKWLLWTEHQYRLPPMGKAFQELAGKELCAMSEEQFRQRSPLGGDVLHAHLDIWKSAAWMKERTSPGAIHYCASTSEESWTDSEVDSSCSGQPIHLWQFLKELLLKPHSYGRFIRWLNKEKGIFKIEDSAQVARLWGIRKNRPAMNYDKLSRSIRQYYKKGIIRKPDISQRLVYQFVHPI
# How it was run: as §1
# ETV7 = molecular target: T5, ETV7 (Homo sapiens, UniProt Q9Y603 1-341)
# T5 sequence: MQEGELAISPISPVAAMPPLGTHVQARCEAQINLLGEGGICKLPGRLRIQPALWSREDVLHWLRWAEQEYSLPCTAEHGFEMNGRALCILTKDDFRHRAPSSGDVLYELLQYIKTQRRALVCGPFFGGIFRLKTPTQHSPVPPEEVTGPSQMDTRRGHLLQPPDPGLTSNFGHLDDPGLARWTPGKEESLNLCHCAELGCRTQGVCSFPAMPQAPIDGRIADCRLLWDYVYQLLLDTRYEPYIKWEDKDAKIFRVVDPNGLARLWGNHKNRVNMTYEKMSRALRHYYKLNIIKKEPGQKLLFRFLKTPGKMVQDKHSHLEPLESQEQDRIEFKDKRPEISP
# How it was run: as §1
# ELF5 = molecular target: T6, ELF5 (Homo sapiens, UniProt Q9UKW6-2 1-255)
# T6 sequence: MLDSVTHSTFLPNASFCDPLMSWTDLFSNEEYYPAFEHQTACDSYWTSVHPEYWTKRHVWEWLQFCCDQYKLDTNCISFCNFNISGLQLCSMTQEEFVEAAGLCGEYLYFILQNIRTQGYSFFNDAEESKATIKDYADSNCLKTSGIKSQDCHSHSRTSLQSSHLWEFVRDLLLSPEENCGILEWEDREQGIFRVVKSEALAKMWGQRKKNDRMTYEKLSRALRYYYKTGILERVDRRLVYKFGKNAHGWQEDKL
# How it was run: as §1
# ETV3 = molecular target: T7, ETV3 (Homo sapiens, UniProt P41162-2 1-143)
# T7 sequence: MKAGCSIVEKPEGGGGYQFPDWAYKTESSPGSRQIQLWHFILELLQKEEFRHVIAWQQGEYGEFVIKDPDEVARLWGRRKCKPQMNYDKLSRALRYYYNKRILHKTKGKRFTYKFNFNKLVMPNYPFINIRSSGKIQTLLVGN
# How it was run: as §1
# ETV6 = ETV6 (Homo sapiens, UniProt P41212 1-452)
# ETV6, sequence (P41212 whole entry): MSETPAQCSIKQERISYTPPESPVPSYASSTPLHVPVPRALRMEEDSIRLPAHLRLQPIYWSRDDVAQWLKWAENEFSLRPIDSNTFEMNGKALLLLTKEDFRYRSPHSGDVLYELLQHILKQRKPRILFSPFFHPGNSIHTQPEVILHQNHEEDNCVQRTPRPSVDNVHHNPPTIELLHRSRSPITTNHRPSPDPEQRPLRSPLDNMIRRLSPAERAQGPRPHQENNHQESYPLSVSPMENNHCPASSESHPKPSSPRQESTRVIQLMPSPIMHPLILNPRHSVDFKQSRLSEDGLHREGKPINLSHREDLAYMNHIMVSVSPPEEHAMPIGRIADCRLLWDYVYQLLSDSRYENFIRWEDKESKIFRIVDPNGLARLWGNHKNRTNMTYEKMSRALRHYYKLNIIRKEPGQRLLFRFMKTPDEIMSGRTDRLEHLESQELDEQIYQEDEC
# How it was run: as §1
Sequence,binding signal (ERF),binding signal (ETV3L),binding signal (ETS2),binding signal (SPDEF),binding signal (ETV7),binding signal (ELF5),binding signal (ETV3),binding signal (ETV6)
CTACTC,"1.48 fold enrichment (6-mer frequency, TF over GST control)","1.45 fold enrichment (6-mer frequency, TF over GST control)","1.34 fold enrichment (6-mer frequency, TF over GST control)","1.29 fold enrichment (6-mer frequency, TF over GST control)","1.13 fold enrichment (6-mer frequency, TF over GST control)","1.29 fold enrichment (6-mer frequency, TF over GST control)","1.25 fold enrichment (6-mer frequency, TF over GST control)","1.3 fold enrichment (6-mer frequency, TF over GST control)"
CGATTG,"1.24 fold enrichment (6-mer frequency, TF over GST control)","1.17 fold enrichment (6-mer frequency, TF over GST control)","1.15 fold enrichment (6-mer frequency, TF over GST control)","1.22 fold enrichment (6-mer frequency, TF over GST control)","1.18 fold enrichment (6-mer frequency, TF over GST control)","1.11 fold enrichment (6-mer frequency, TF over GST control)","1.07 fold enrichment (6-mer frequency, TF over GST control)","1.22 fold enrichment (6-mer frequency, TF over GST control)"
TCATCT,"1.21 fold enrichment (6-mer frequency, TF over GST control)","1.22 fold enrichment (6-mer frequency, TF over GST control)","1.2 fold enrichment (6-mer frequency, TF over GST control)","1.07 fold enrichment (6-mer frequency, TF over GST control)","1.14 fold enrichment (6-mer frequency, TF over GST control)","1.17 fold enrichment (6-mer frequency, TF over GST control)","1.19 fold enrichment (6-mer frequency, TF over GST control)","1.22 fold enrichment (6-mer frequency, TF over GST control)"
CATATA,"1.04 fold enrichment (6-mer frequency, TF over GST control)","1.09 fold enrichment (6-mer frequency, TF over GST control)","1.08 fold enrichment (6-mer frequency, TF over GST control)","1.02 fold enrichment (6-mer frequency, TF over GST control)","1.1 fold enrichment (6-mer frequency, TF over GST control)","1.01 fold enrichment (6-mer frequency, TF over GST control)","1.09 fold enrichment (6-mer frequency, TF over GST control)","1.12 fold enrichment (6-mer frequency, TF over GST control)"
CTCTCT,"1.63 fold enrichment (6-mer frequency, TF over GST control)","1.6 fold enrichment (6-mer frequency, TF over GST control)","1.43 fold enrichment (6-mer frequency, TF over GST control)","1.59 fold enrichment (6-mer frequency, TF over GST control)","1.56 fold enrichment (6-mer frequency, TF over GST control)","1.41 fold enrichment (6-mer frequency, TF over GST control)","1.68 fold enrichment (6-mer frequency, TF over GST control)","1.59 fold enrichment (6-mer frequency, TF over GST control)"
TATATA,"1.24 fold enrichment (6-mer frequency, TF over GST control)","1.23 fold enrichment (6-mer frequency, TF over GST control)","1.31 fold enrichment (6-mer frequency, TF over GST control)","1.35 fold enrichment (6-mer frequency, TF over GST control)","1.27 fold enrichment (6-mer frequency, TF over GST control)","1.23 fold enrichment (6-mer frequency, TF over GST control)","1.34 fold enrichment (6-mer frequency, TF over GST control)","1.28 fold enrichment (6-mer frequency, TF over GST control)"
CTTTGG,"1.19 fold enrichment (6-mer frequency, TF over GST control)","1.18 fold enrichment (6-mer frequency, TF over GST control)","1.13 fold enrichment (6-mer frequency, TF over GST control)","1.09 fold enrichment (6-mer frequency, TF over GST control)","1.26 fold enrichment (6-mer frequency, TF over GST control)","1.09 fold enrichment (6-mer frequency, TF over GST control)","1.22 fold enrichment (6-mer frequency, TF over GST control)","1.14 fold enrichment (6-mer frequency, TF over GST control)"
ATGACC,"1.42 fold enrichment (6-mer frequency, TF over GST control)","1.51 fold enrichment (6-mer frequency, TF over GST control)","1.66 fold enrichment (6-mer frequency, TF over GST control)","1.59 fold enrichment (6-mer frequency, TF over GST control)","1.51 fold enrichment (6-mer frequency, TF over GST control)","1.56 fold enrichment (6-mer frequency, TF over GST control)","1.47 fold enrichment (6-mer frequency, TF over GST control)","1.53 fold enrichment (6-mer frequency, TF over GST control)"
